Hits are enriched below; roughly 11% of the tested compounds scored in any of these assays.
SW480 rerep = induces DNA re-replication in SW480 colon adenocarcinoma cells; SW480 DNA re-replication, Hoechst DNA content imaging, 48 h; Potency, µM (doses to about 46.1 µM), without a hit: at the top dose re-replication activation, most hits filed as activators; hit rate 1.8% among 340,000; AID 624297; further: potency means the concentration at half of the fitted maximal effect; % of control where 0% means no effect; nearly all actives have a fitted effect of over 55% in size
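Quantitative HTS format with DMSO vehicle controls; 48 hr drug incubation at 37 C, then 40 min Hoechst staining and scanning imager measurement at 405 nm excitation.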
VP16 counter = Gal4-VP16 reporter inhibition counter-screen; Drosophila S2 Gal4-VP16 UAS-luciferase, luminescence, 20 h; Potency, µM (highest dose often 53.6 µM), for inactives: at the highest dose activity, negative = inhibition, actives largely listed as inhibitors; hit rate 3.5% among 310,000;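 further: Gal4-VP16 expression switched on by copper sulfate through the metallothionein promoter; potency means the concentration at half of the fitted maximal effect; on the % scale 0 is the no-effect control and ±100 the full control effect; nearly all actives have a fitted effect of over 50% in size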
MCF10A rereplic = induces DNA re-replication in MCF 10a normal breast cells; AID 624296; MCF 10A DNA re-replication, Hoechst nuclear intensity, 48 h; Potency, µM (series often up to 46.1 µM), inactives show at the top dose activity, positive = re-replication, actives largely listed as activators; hit rate 2.9% among 350,000; further: potency means the concentration at half of the fitted maximal effect; % of control where 0% means no effect; nearly all actives have a fitted effect of over 50% in size
IL-1B inflam inh = blocks inflammasome-driven IL-1 beta release | THP-1 LPS/ATP IL-1B secretion, AlphaLISA, 16 h; stronger effect = lower value | activity change, % at 57.5 µM | hit rate 4.7% among 360,000 | AID 743279; in the data active means activity change below about -50%; inconclusive means mostly about -30% to -49%; further: on the % scale 0 is the no-effect control and ±100 the full control effect
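Secreted IL-1B measured by AlphaLISA bead assay after 16 h compound exposure of THP-1 cells; compounds (final up to 57.5 uM) added 1 h before LPS (250 ng/mL) and ATP (1.25 mM) stimulation; lower signal means less secretion.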
RORg inh = ROR gamma (mouse) transcription inhibition. P51450. Drosophila S2 Gal4-RORgamma UAS-luciferase reporter, 20 h. Potency, µM (doses to about 53.6 µM), for the others: top-dose activity change, negative = inhibition, hits mostly inhibitors. hit rate 5.4% among 310,000; further: potency means the concentration at half of the fitted maximal effect; on the % scale 0 is the no-effect control and ±100 the full control effect; nearly all actives have a fitted effect of over 60% in size
Target sequence (P51450 whole entry, looked up, the tested form may be a part): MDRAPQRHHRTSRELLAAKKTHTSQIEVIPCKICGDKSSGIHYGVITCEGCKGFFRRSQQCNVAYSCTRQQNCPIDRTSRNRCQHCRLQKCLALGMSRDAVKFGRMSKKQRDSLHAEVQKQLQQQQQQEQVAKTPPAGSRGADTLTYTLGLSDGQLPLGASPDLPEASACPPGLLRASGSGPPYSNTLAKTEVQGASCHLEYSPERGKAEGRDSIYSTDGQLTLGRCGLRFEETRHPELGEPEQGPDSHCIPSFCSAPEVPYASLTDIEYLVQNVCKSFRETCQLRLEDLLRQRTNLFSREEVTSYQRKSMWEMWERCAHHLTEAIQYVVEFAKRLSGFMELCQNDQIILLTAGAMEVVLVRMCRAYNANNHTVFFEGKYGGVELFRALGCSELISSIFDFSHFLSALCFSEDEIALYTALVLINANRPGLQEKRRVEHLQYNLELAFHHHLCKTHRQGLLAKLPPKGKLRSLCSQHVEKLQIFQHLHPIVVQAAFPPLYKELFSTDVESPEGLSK
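Stable Schneider cell line, Gal4 DNA-binding domain fused to ROR gamma, UAS-luciferase. Cmpd 1 hr RT → CuSO4 700 uM final → 20 hr RT → luciferase reagent 10 min → luminescence.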
Numbers without * were called inactive; ? = inconclusive; · = no result shown; [ ] = remark or other dose. Unless noted, the call rests on the fitted dose curve; in most records, active means well fitted curve in the direction sought with a large enough effect; inconclusive means small, poorly fitted or top-dose-only effect, or another doubt; inactive means no such curve, though single readings can be large; an effect the other way counts as inactive or inconclusive.

SMILES	SW480 rerep	VP16 counter	MCF10A rereplic	IL-1B inflam inh	RORg inh
O=C(Cn1c(=O)oc2cccnc21)Nc1ccccc1Oc1ccc(Cl)cc1Cl	-2%	-4%	2%	-71*	-5%
CC(OC(=O)C1CC1)C(=O)Nc1cccc(S(=O)(=O)N2CCOCC2)c1 (centres undefined)	3%	·	0%	-3	·
CCN(CC)C(=O)c1cccc(-c2csc(C(O)c3ccc(F)c(F)c3)n2)c1 (centres undefined)	·	·	·	3	·
COc1ccc(Nc2ccc(S(=O)(=O)N3CCCCCC3)cc2[N+](=O)[O-])cc1	-145%	6%	-5%	?	32%
COc1ccccc1N1CCN(C(=S)Nc2ccc(F)cc2)CC1	-5%	?	-1%	-19	11µM*
CC1C=CC=CC=CC=CC=CC=CC=CC(OC2OC(C)C(O)C(N)C2O)CC2OC(O)(CC(O)CC(O)C(O)CCC(O)CC(O)CC(=O)OC(C)C(C)C1O)CC(O)C2C(=O)O (centres undefined)	6.5µM*	·	3.3µM*	63	·
O=C(CN(Cc1ccccc1)S(=O)(=O)c1ccccc1)N/N=C/c1ccc2c(c1)OCO2	2%	0.89µM*	-4%	?	37%
Cc1ccc(NC(=O)N2CCCc3ccccc32)cc1	-12%	5%	-4%	1	31%
COc1cccc(OC)c1C1=Nn2c(nnc2-c2ccccc2O)SC1	·	2%	·	·	?
CCCNC(=S)N1CCC(C(=O)c2ccc(Cl)cc2)CC1	7.3µM*	-2%	0%	29	-11%[1.91 µM]
CN(C)C(=O)c1ccc(Nc2nc(-c3cccs3)nc3ccccc23)cc1	?	-7%	?	-74*	9%
COc1ccc2nc(NNC(=O)c3cc(=O)c4ccccc4o3)sc2c1	4%	?	0%	89	8.9µM*
CCN(CC)C(=S)SCc1csc(CC(=O)Nc2ccccc2C)n1	-2%	-22%	1%	10	11µM*
COc1ccccc1CNc1nc(NCCOc2ccccc2)c2sccc2n1	·	·	·	-93*	·
CN(C)c1ccc(CN(C(=O)c2ccco2)C2CCS(=O)(=O)C2)cc1 (centres undefined)	1%	-16%	-1%	-8	35%
COc1cc(C(=O)N/N=C(\Cc2ncc[nH]2)c2ccccc2)cc(OC)c1OC	?	-7%	18µM*	69	?
COc1ccc(-n2sc3ccccc3c2=O)cc1	·	·	·	-106*	·
N#CCc1ccc(Oc2ncccn2)cc1	-8%	2%	-4%	8	16%
Cc1ccc(NC(=O)COC(=O)CNC(=O)c2cccs2)cc1S(=O)(=O)N1CCOCC1	-7%	·	5%	-25	·
O=C(Cc1cccs1)Nc1nc(-c2ccccc2)cs1	-3%	23%	?	-70*	?
CCCN(Cc1ccccc1)C(=S)NC(=O)c1ccccc1[N+](=O)[O-]	-4%	1µM*	3%	0	0.35µM*
COc1ccccc1NS(=O)(=O)c1ccc(Cl)c(NC(=S)NC(=O)C2CCCC2)c1	1%	?	?	-6	?
C#C[C@]1(OC(C)=O)CC[C@H]2[C@@H]3CCC4=CC(=O)CC[C@@H]4[C@H]3CC[C@@]21C	·	1%	·	·	?
COc1ccc(C(C)=O)cc1COc1ccc(F)cc1	1%	-11%	3%	4	-19%
Cc1ccc(OCc2nc(-c3ccccn3)no2)c(Br)c1	-17%	?	?	-7	?
CSc1nc(NCCN(C)C)c2sc3nc(-c4ccco4)c4c(c3c2n1)CCC4	2%	·	?	-101*	·
COc1ccc(NS(=O)(=O)c2cc(-c3cnc(C4CC4)o3)ccc2C)cc1	?	-20%	5.8µM*	-1	11%
C(#Cc1ccccc1)C[N+]1(CC#Cc2ccccc2)CCCCC1	-1%	6%	0%	-86*	30%
O=C1NC2(CCCCCC2)C(=O)N1Cc1ccc(F)cc1Cl	5%	-15%	-5%	11	-11%
CC(C)Nc1ncnc2c1ncn2[C@H]1CN(Cc2cccnc2)C[C@@H](CO)O1	·	·	·	2	·
